Test results reported in PubChem BioAssay AID624330 (Southern Research Specialized Biocontainment Screening …, 2012).
In all, about 340,000 compounds went through this assay and about 2,100 (0.62%) were called active.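 Rule for the calls: active = first-screen hits whose inhibition reached a set limit at any dose in the follow-up dose series; inconclusive = inhibition above the set first-screen limit but never retested; inactive = the rest.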 These entries were drawn from the full list. Measured potencies and affinities stand elsewhere.

target: Rac GTPase-activating protein 1 (Homo sapiens) (UniProt Q9H0H5); assay: MgcRacGAP GTPase-activating activity inhibitors, confirmation, biochemical, ADP Hunter fluorescence, primary and confirmatory (AID 624330); settings: MgcRacGAP-stimulated Rac1 GTP hydrolysis, at 30 µM, stronger effect = higher value, GST-tagged Rac1 F28L mutant substrate;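 note: fluorescence reports GDP produced by GAP-driven GTP hydrolysis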
Sequence (Q9H0H5 whole entry, looked up): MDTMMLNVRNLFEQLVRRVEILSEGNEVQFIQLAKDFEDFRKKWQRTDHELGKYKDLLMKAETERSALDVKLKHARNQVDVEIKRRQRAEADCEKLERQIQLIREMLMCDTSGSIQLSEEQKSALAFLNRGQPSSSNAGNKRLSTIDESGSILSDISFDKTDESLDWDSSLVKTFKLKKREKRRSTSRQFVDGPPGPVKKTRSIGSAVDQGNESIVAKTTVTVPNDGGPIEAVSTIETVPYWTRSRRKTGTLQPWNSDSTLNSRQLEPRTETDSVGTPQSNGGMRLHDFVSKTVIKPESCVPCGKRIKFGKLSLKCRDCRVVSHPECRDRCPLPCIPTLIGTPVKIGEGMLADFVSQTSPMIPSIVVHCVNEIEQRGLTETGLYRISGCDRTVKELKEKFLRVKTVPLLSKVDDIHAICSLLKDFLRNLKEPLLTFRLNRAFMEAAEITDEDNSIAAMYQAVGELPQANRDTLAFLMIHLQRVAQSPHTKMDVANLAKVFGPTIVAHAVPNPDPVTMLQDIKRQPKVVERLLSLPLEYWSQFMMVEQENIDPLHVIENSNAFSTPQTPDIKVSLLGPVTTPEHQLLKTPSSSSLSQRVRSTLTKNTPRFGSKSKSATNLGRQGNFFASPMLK

inhibition, inactive:
Cn1cc(SCC(=O)Nc2ccc3c(c2)OCO3)c2ccccc21 5.29%
O=C(NCc1ccccc1Cl)c1ccccc1CCc1ccccc1 6.88%
Cc1ccc(NC(=O)C2=CC=CN3CCS(=O)(=O)N=C23)cc1 2.18%
CCc1ccc(NC(=O)C2=CC=CN3CCS(=O)(=O)N=C23)cc1 7.78%
CN(C)C(=O)CCc1nc2sc3c(c2c(=O)[nH]1)CCCC3 18%
NC(=O)Cn1cc(/C=N\NS(=O)(=O)c2ccc(Cl)cc2)c2ccccc21 20%
COC(=O)c1ccc(NC(=S)N2CCN(Cc3ccc(Cl)cc3)CC2)cc1 -0.55%
CN1C(=O)/C(=C/c2coc3ccc(O)cc3c2=O)SC1=S 11.2%
CSC1=NSC2=NC(=O)/C(=C/c3coc4ccc(O)cc4c3=O)C(=N)N12 14.1%
O=C1NC(=S)S/C1=C\c1coc2ccc(O)cc2c1=O 7.3%
O=C1NN(c2ccccc2)C(=O)/C1=C\c1coc2ccc(O)cc2c1=O 23.8%
COc1ccc(CCNC(=O)c2cccc(S(=O)(=O)N3CCCCC3)c2)cc1 8.12%
C[C@H]1CN([C@@H](C)CO)C(=O)c2cccc(NC(=O)Nc3ccc(F)cc3)c2O[C@@H]1CN(C)Cc1ccc(C(=O)O)cc1 2.98%
O=C(NCc1ccccn1)C1Nc2ccc(C(F)(F)F)cc2C2C=CCC12 (stereo not given) 24.7%
O=c1cc(CNc2cc(Cl)ccc2Cl)nc2sccn12 2.5%
CCN(CC)C(=O)C(Sc1nnnn1-c1ccc(O)cc1)c1ccccc1 (stereo not given) 3.92%
Cc1c(Br)cnn1C(C)C(=O)N1CCN(c2ccc(F)cc2)CC1 (stereo not given) 3.49%
COc1cccc(/C=C/C(=O)NCc2cn3cc(Cl)ccc3n2)c1 2.4%
COc1cc(/C=C/C(=O)OCC(=O)Nc2ccccc2Sc2ccc(Cl)cc2)ccc1O 16.7%
O=C(COC(=O)/C=C/c1cccc(F)c1)Nc1ccccc1 -19.5%
O=C(/C=C/c1cccc(Cl)c1)OCc1cn2cc(Cl)ccc2n1 11.7%
COc1cc(NC(=O)COC(=O)/C=C/c2ccc(OC)c(OC)c2)cc(OC)c1 -0.81%
COc1cc(/C=C/C(=O)OCC(=O)Nc2ccc([N+](=O)[O-])cc2)ccc1O 4.8%
COc1cc(/C=C/C(=O)OCC(=O)Nc2cc(C)c(C)cc2[N+](=O)[O-])ccc1O 9.32%
COc1cc(/C=C/C(=O)OCC(=O)Nc2ccc(Cl)cn2)ccc1O 21.2%
CCOc1cc(CNCC2CCCO2)cc(Br)c1OCC(N)=O (stereo not given) 3.03%
CCn1ncc(CN2CCN(C(=O)Nc3ccccc3C(=O)OC)CC2)c1C 6.62%
O=C(Cn1ncn2c(cc3ccccc32)c1=O)NCCCc1ccccc1 1.38%
CC(C)(C)NC(=O)CN1C(=O)/C(=C/c2ccccc2)SC1=S 9.16%
CCC(Cc1ccccc1)NC(=O)CCc1ccccc1 (stereo not given) 7.57%
O=C(OCN1C(=O)C(=O)c2ccccc21)c1ccc(Cl)cc1 7.35%
CCCCn1c(N)c(N(Cc2ccccc2OC)C(=O)COc2ccc(F)cc2Cl)c(=O)[nH]c1=O 4.08%
CCOC(=O)C1=C(COC(=O)/C=C/c2ccc(OCC)c(OC)c2)NC(=O)NC1C (stereo not given) 9.47%
CCOC(=O)C1=C(COC(=O)/C=C/c2ccc(OC)c(OC)c2)NC(=O)NC1C (stereo not given) -0.71%
COc1ccc(-c2cc(C3CCN(Cc4cccc(C(F)(F)F)c4)CC3)[nH]n2)cc1 9.81%
CC(C)c1ccc2nc(NC(=O)C3CC3)sc2c1 9.94%
COc1ccccc1NC(=O)c1ccccc1S(=O)(=O)c1ccc([N+](=O)[O-])cc1 11.4%
c1ccc(Nc2cccc(Nc3ccccc3)n2)cc1 16.6%
c1ccc(Nc2ccccn2)cc1 1.32%
Cc1ccc(NC(=O)CSc2ccc3c(c2)OCCO3)c(O)c1 8.94%
CC(=O)c1ccc(N2CCN(C(=O)COc3ccc4c(c3)CCC4)CC2)cc1 5.57%
O=C(O)c1ccc2c(c1)S(=O)(=O)c1cc(N3CCN(c4cnccn4)CC3)ccc1C2=O 13.8%
O=C(Cn1[nH]c(=O)c2ccccc2c1=O)NC1CCN(Cc2ccccc2)CC1 5.55%
COc1cc(C)c(-c2cc(C(=O)O)c(C)o2)cc1C(C)C 8.02%
COc1cc(C)c(S(=O)(=O)N2CCCC2)cc1C(C)C 3.94%
Nc1ccc2c(=O)[nH][nH]c(=O)c2c1 3.77%
Nc1ccc2c(c1)[nH]c(=O)c1ccccc12 21.4%
C[C@H](CO)N1C[C@H](C)[C@@H](CN(C)S(=O)(=O)c2cccs2)Oc2ccc(NC(=O)NC3CCCCC3)cc2C1=O 3.35%
Cn1ccnc1Sc1nc2c(c(=O)n(C)c(=O)n2C)n1C 1.94%
COc1cc(C(=O)Nc2cccc(S(=O)(=O)N3CCCC3)c2)c([N+](=O)[O-])cc1OC 4.7%
Cn1c(=S)[nH]c2ccccc21 11.4%
S=c1[nH]nc2nnc3ccccc3n12 17.6%
COc1cc(NC(=O)c2cccc(F)c2)cc(OC)c1OC 8.45%
C=CCn1c2ccccc2c2n[nH]c(=S)nc21 3.05%
COCCNC(=O)c1c[nH]c2ccc(S(=O)(=O)N3CCC4(CC3)OCCO4)cc2c1=O 10.7%
N#Cc1ccccc1N=C1CCCN1Cc1ccccc1 16.7%
Cc1ccc(N=C2CCCCCN2C)c(C#N)c1 3.58%
CCc1ccc(OCC(O)Cn2c(N3CCCCC3)nc3c2c(=O)[nH]c(=O)n3C)cc1 (stereo not given) -4.27%
O=C(Nc1ccccc1Cl)Oc1ccc(Cl)cc1Cl 9.61%
O=C(Nc1ccccc1Cl)OCC#CCOC(=O)Nc1ccccc1Cl 11%
C[C@@H]1CN([C@@H](C)CO)C(=O)CCCn2nncc2CO[C@H]1CN(C)C(=O)Nc1ccc(N2CCCCC2)cc1 11.5%
O=C(CCN1C(=O)/C(=C/c2ccccc2Cl)SC1=S)NN1CCOCC1 4.7%
Cn1nccc1NC(=O)Nc1cccc(Cl)c1Cl 2.52%
CC(C)(C)c1nnc(N/N=C/c2ccc(Br)cc2)n(N)c1=O 9.58%
CC(C)(C)c1nnc(N/N=C/c2ccccc2)n(N)c1=O 8.65%
CCOc1ccc(NC(=O)CN(C)C(=O)c2cn(-c3ccc(F)cc3)nc2-c2cccc(OC)c2)cc1OCC 0.09%
CC(OC(=O)/C=C/c1ccccc1)C(=O)Nc1ccc2c(c1)OCCO2 (stereo not given) 9.16%
O=C(NCCc1nc2ccccc2[nH]1)Nc1ccccc1 8.22%
COc1cccc(C(=O)Nc2cccc(NC(C)=O)c2)c1 10.6%
NS(=O)(=O)c1cccc(NC(=O)c2cccc(-c3ccc(O)cc3)c2)c1 12.5%
COc1ccc(NC(=O)c2cc(OC)c(OC)c(OC)c2)cn1 7.64%
COc1ccc(NC(=O)c2cccc(Oc3ccccc3)c2)cn1 4.7%
CCOc1ccc(N(C(C)C(=O)Nc2ccc(OC)cc2)S(C)(=O)=O)cc1 (stereo not given) 9.57%
Cc1ccc(NC(=O)COC(=O)c2cc(Cl)ccc2[N+](=O)[O-])cc1 9%
O=C(c1c(O)cc(O)cc1O)C1c2c(cc(O)c3c2O[C@H](c2ccc(O)cc2)[C@@H](O)C3)OC1c1ccc(O)cc1 (stereo not given in full) 12.8%
O=C1c2c(O)cc(O)cc2O[C@H](c2ccc(O)c(O)c2)[C@H]1O 13.3%
COc1cc2c3c([nH]c2cc1F)C(=O)NCC3 9.04%
O=[N+]([O-])c1cccc(CSc2nc3ccccc3[nH]2)c1 3.52%
CCN(CC(=O)Nc1cc(Cl)ccc1C)C(=O)COc1ccccc1F -0.45%
COc1cc(/C=N/Nc2ccccn2)ccc1OCC(C)C 1.63%
C(=N\n1cnnc1)/c1ccc(N2CCOCC2)cc1 8.48%
CCCOc1ccc(/C=N/Nc2ccccn2)cc1OC 13.1%
CCOc1ccc(/C=N/Nc2ccccn2)cc1OC 6.25%
Brc1ccc(/C=N/Nc2ccccn2)cc1 10.9%
Cc1ccc(N/N=C/c2ccc(N3CCOCC3)cc2)cc1C 24.2%
Clc1ccc(/C=N/Nc2ccccn2)cc1 11.1%
C=CCOc1ccc(/C=N/Nc2ccccn2)cc1OC 9.55%
COc1ccccc1-c1nnc(SC)n1C 7.84%
CC(=O)N1N=C(c2ccccc2)CC1c1ccc2c(c1)OCO2 (stereo not given) 13.6%
CC(C)(C)OC(=O)C[C@H]1C/C=C\C[C@@H](CC(=O)NCCO)C(=O)N[C@H](Cc2ccccc2)COC1=O 5.95%
CC1Cc2ccccc2N1S(=O)(=O)c1cnc(Cl)c(Cl)c1 (stereo not given) 6.78%
O=S(=O)(NCC(c1ccc2c(c1)OCO2)N1CCOCC1)c1ccccc1 (stereo not given) 4.31%
O=C(CCCC1=NS(=O)(=O)c2ccccc2N1)NCCc1ccc(Cl)cc1 12.4%
CN(C1CCCCC1)S(=O)(=O)c1ccc(=S)[nH]c1 16.8%
Cc1cccc(COCC(Cc2ccccc2)N2CCN(C(=O)c3cc(Cl)cc(Cl)c3)CCC2=O)c1 (stereo not given) 10.4%
